For 40 compounds, Potency, activity change, negative = inhibition and activity change, negative = reduced viability results are on record in PubChem BioAssay (NCATS).

Records with an inconclusive call do not appear. A call without a number means that no potency is given here. A number with no mark means an inactive call. Calls of active or inactive are those of the source. The call rests on the fitted dose curve; tested in HEK293 reporter line.
Potency means the concentration at half of the fitted maximal effect.

The first assay in a line: qHTS for Inhibitors of the Functional Ribonucleoprotein Complex (vRNP) of Lassa (LASV) Arenavirus: LASV Primary Screen - GLuc reporter signal (AID 1347082). Further: nearly all actives have a fitted effect of over 60% in size. Conditions: LASV minigenome vRNP, Gaussia luciferase reporter; series mostly up to 57.5 µM. A general note: In qHTS, concentration-response curves come from the screen itself.
Regarding `C/C=C(/C)C(=O)OC(C)(C)[C@@H]1Cc2c(ccc3ccc(=O)oc23)O1`, the Potency entry is “inactive”.

For the compound `C=C1[C@@H](OC(C)=O)CC[C@]2(C)[C@@H]1C[C@@H]1C[C@H](OC(C)=O)C(C)=C([C@@H](OC(C)=O)[C@@H]2OC(C)=O)C1(C)C`, the Potency entry is “inactive”.

Take `COc1cccc2c(=O)c3ccoc3n(C)c12`: the Potency result was “inactive”.

For the compound `COc1cc2c(c(OC)c1OC)-c1c(cc3c(c1OC)OCO3)CC(C)C(C)(O)C2OC(=O)c1ccccc1` (stereo not given), the Potency entry is “inactive”.

`C/C=C1\CN2[C@H]3C[C@@]45c6ccccc6N(C)[C@H]4[C@@H]2CC1C3[C@H]5O` (stereo not given in full): the Potency entry is “inactive”.

For `c1ccc(-c2ccncc2)cc1`, the Potency result was “inactive”.

For the compound `C=C(C)C(COc1c2occc2cc2ccc(=O)oc12)OC(C)(C)C(O)COc1c2occc2cc2ccc(=O)oc12` (stereo not given), the Potency result was “inactive”.

For the compound `Cc1nc(Nc2n[nH]c3c2CN(C(=O)N[C@H](CN(C)C)c2ccccc2)C3(C)C)c2sccc2n1`, the Potency was 7.69 µM (active).

`CC(C)(O)CC[C@@H](O)[C@](C)(O)C1CC[C@@]2(O)C3=CC(=O)[C@]4(O)C[C@@H](O)[C@@H](O)C[C@]4(C)C3CC[C@]12C` (stereo not given in full): the Potency result was “inactive”.

On to `COC(=O)C(O)C(O)(CCC(C)C)C(=O)OC1C(OC)=CC23CCCN2CCc2cc4c(cc2C13)OCO4` (stereo not given), for which the Potency result was “inactive”.

With `Oc1cc(O)cc(-c2cc3ccc(O)cc3o2)c1`, the Potency entry is “inactive”.

For `COc1cc2c(c(OC)c1OC)-c1c(cc3c(c1OC)OCO3)C1OC2[C@@H](C)[C@H]1C` (stereo not given in full), the Potency result was “inactive”.

Turning to `CC1(C)C2CC1[C@@](C)(O)[C@H](O)C2` (stereo not given in full), the Potency entry is “inactive”.

Consider `COc1cc(C)c(C(=O)Oc2cc(C)c(C(=O)O)c(O)c2C)c(O)c1C(=O)O`, for which the Potency entry is “inactive”.

Take `COc1cc(OC)c2c(c1)C(=O)OC2`: the Potency entry is “inactive”.

For the compound `CC1=C(C=O)C(C)(C)CCC1`, the Potency entry was “inactive”.

With `CCCCCCCCO[C@@H]1O[C@H](CO)[C@@H](O)[C@H](O)[C@H]1O`, the Potency entry was “inactive”.

In the case of `CC(C)C(=O)COc1c2occc2cc2ccc(=O)oc12`, the Potency result is “inactive”.

Regarding `Nc1nc2c(ncn2[C@@H]2O[C@H](COP(=O)(O)OP(=O)(O)OP(=O)(O)O)[C@@H](O)C2O)c(=O)[nH]1` (stereo not given in full), the Potency entry is “inactive”.

`CC12CCC(=O)C=C1C(F)CC1C2C(O)CC2(C)C1CCC2(O)C(=O)CO` (stereo not given): the Potency entry was “inactive”.

`C=C(C)[C@@H]1CCC2=CC(=O)C[C@@H](C)[C@]2(C)C1`: the Potency entry was “inactive”.

Regarding `C[C@H]1CC2C3CCC4=CC(=O)C=C[C@]4(C)[C@@]3(Cl)[C@@H](O)C[C@]2(C)[C@@]1(O)C(=O)CO` (stereo not given in full), the Potency entry was “inactive”.

For `CC1CCC(=O)O1` (stereo not given), the Potency result was “inactive”.

For the compound `COc1ccc2c(c1)c(=O)cc(-c1ccccc1)n2C`, the Potency entry was “inactive”.

In the case of `CSc1c(Cl)c(Cl)c(Cl)c(Cl)c1Cl`, the Potency result is “inactive”.

For the compound `Cc1cccc2c3c(ccc12)C1=C(C(=O)C3=O)[C@@H](C)CO1`, the Potency result was “inactive”.

With `O=C(CCCCO)CCCCCCCC[C@H]1N[C@H](CO)[C@H](O)[C@@H]1O[C@@H]1O[C@H](CO)[C@@H](O)[C@H](O)[C@H]1O`, the Potency entry is “inactive”.

As for `O=C(O)CCC/C=C\C/C=C\C=C\[C@@H](O)C/C=C\CCCCCO`, the activity change, negative = inhibition was 7.21% [at 0.757 µM].

Consider `CCCCCC/C=C/C=O`, for which the Potency entry is “inactive”.

On to `CCCCCCC[C@@H](C/C=C/CCC(=O)N(C)C/C(=C/Cl)C/C(=C\C(=O)N1CC(OC)=CC1=O)OC)OC`, for which the Potency entry was “inactive”.

With `O=c1c(-c2ccc(O)cc2)coc2cc(OC3OC(CO)C(O)C(O)C3O)ccc12` (stereo not given), the Potency entry was “inactive”.

`COC(/C=C(\C)CCC=C(C)C)OC`: the Potency result was “inactive”.

Regarding `Cn1cnc2c(ncn2[C@@H]2O[C@H](CO)[C@@H](O)[C@H]2O)c1=N`, the Potency result was “inactive”.

`COc1c(C)c2c(c(O)c1CC=C(C)CCC(=O)OCCN1CCOCC1)C(=O)OC2`: the Potency is 6.11 µM (active).

On to `Nc1ncnc2c1ncn2[C@H]1O[C@H](CO)[C@@H](O)[C@@H]1O`, for which the Potency entry was “inactive”.

For the compound `C/C=C(/CC[C@@H](C)[C@H]1CC[C@H]2C3=CC[C@H]4[C@H](C)[C@@H](O)CC[C@]4(C)[C@H]3CC[C@]12C)C(C)C`, the Potency result is “inactive”.

Take `COc1cc2c(c3oc(-c4ccccc4)cc(=O)c13)C=CC(C)(C)O2`: the Potency entry was “inactive”.

For `C[C@@H]1C(=O)CC2C(C)(C)CCC[C@]2(C)[C@@]1(O)CCc1ccoc1` (stereo not given in full), the Potency entry is “inactive”.

`O=C(/C=C/c1ccccc1)NCCc1cnc[nH]1`: the Potency entry was “inactive”.

On to `CC(C)(O)Cn1c(NC(=O)c2ccc(-c3cn[nH]c3)s2)nc2cc(CN3CCOCC3)ccc21`, for which the Potency is 3.43 µM (active).

A short description of the next assay: qHTS for Inhibitors of the Functional Ribonucleoprotein Complex (vRNP) of Lassa (LASV) Arenavirus: Viability assay - alamar blue signal for LASV Primary Screen (AID 1347083). Further: nearly all actives have a fitted effect of over 80% in size. The note with it: cell viability, alamar blue fluorescence (LASV minigenome counter-screen); series mostly up to 57.5 µM.
With `C/C=C(/C)C(=O)OC(C)(C)[C@@H]1Cc2c(ccc3ccc(=O)oc23)O1`, the Potency entry is “inactive”.

Consider `C=C1[C@@H](OC(C)=O)CC[C@]2(C)[C@@H]1C[C@@H]1C[C@H](OC(C)=O)C(C)=C([C@@H](OC(C)=O)[C@@H]2OC(C)=O)C1(C)C`, for which the Potency result was “inactive”.

Turning to `COc1cccc2c(=O)c3ccoc3n(C)c12`, the Potency result was “inactive”.

Regarding `COc1cc2c(c(OC)c1OC)-c1c(cc3c(c1OC)OCO3)CC(C)C(C)(O)C2OC(=O)c1ccccc1` (stereo not given), the Potency result was “inactive”.

For the compound `C/C=C1\CN2[C@H]3C[C@@]45c6ccccc6N(C)[C@H]4[C@@H]2CC1C3[C@H]5O` (stereo not given in full), the Potency entry is “inactive”.

On to `c1ccc(-c2ccncc2)cc1`, for which the Potency entry was “inactive”.

For `C=C(C)C(COc1c2occc2cc2ccc(=O)oc12)OC(C)(C)C(O)COc1c2occc2cc2ccc(=O)oc12` (stereo not given), the Potency result is “inactive”.

As to `Cc1nc(Nc2n[nH]c3c2CN(C(=O)N[C@H](CN(C)C)c2ccccc2)C3(C)C)c2sccc2n1`, the Potency is 0.193 µM (active).

`CC(C)(O)CC[C@@H](O)[C@](C)(O)C1CC[C@@]2(O)C3=CC(=O)[C@]4(O)C[C@@H](O)[C@@H](O)C[C@]4(C)C3CC[C@]12C` (stereo not given in full): the Potency entry was “inactive”.

As to `COC(=O)C(O)C(O)(CCC(C)C)C(=O)OC1C(OC)=CC23CCCN2CCc2cc4c(cc2C13)OCO4` (stereo not given), the Potency entry is “inactive”.

Consider `Oc1cc(O)cc(-c2cc3ccc(O)cc3o2)c1`, for which the Potency entry was “inactive”.

Regarding `COc1cc2c(c(OC)c1OC)-c1c(cc3c(c1OC)OCO3)C1OC2[C@@H](C)[C@H]1C` (stereo not given in full), the Potency entry was “inactive”.

`CC1(C)C2CC1[C@@](C)(O)[C@H](O)C2` (stereo not given in full): the Potency result is “inactive”.

Take `COc1cc(C)c(C(=O)Oc2cc(C)c(C(=O)O)c(O)c2C)c(O)c1C(=O)O`: the Potency result was “inactive”.

For the compound `COc1cc(OC)c2c(c1)C(=O)OC2`, the Potency entry was “inactive”.

Regarding `CC1=C(C=O)C(C)(C)CCC1`, the Potency entry was “inactive”.

As to `CCCCCCCCO[C@@H]1O[C@H](CO)[C@@H](O)[C@H](O)[C@H]1O`, the Potency result was “inactive”.

On to `CC(C)C(=O)COc1c2occc2cc2ccc(=O)oc12`, for which the Potency entry was “inactive”.

Regarding `Nc1nc2c(ncn2[C@@H]2O[C@H](COP(=O)(O)OP(=O)(O)OP(=O)(O)O)[C@@H](O)C2O)c(=O)[nH]1` (stereo not given in full), the Potency result was “inactive”.

As for `CC12CCC(=O)C=C1C(F)CC1C2C(O)CC2(C)C1CCC2(O)C(=O)CO` (stereo not given), the Potency result is “inactive”.

`C=C(C)[C@@H]1CCC2=CC(=O)C[C@@H](C)[C@]2(C)C1`: the Potency result was “inactive”.

In the case of `C[C@H]1CC2C3CCC4=CC(=O)C=C[C@]4(C)[C@@]3(Cl)[C@@H](O)C[C@]2(C)[C@@]1(O)C(=O)CO` (stereo not given in full), the Potency result was “inactive”.

As for `CC1CCC(=O)O1` (stereo not given), the Potency result was “inactive”.

Regarding `COc1ccc2c(c1)c(=O)cc(-c1ccccc1)n2C`, the Potency entry was “inactive”.

Consider `CSc1c(Cl)c(Cl)c(Cl)c(Cl)c1Cl`, for which the Potency result is “inactive”.

For `Cc1cccc2c3c(ccc12)C1=C(C(=O)C3=O)[C@@H](C)CO1`, the Potency entry is “inactive”.

Turning to `O=C(CCCCO)CCCCCCCC[C@H]1N[C@H](CO)[C@H](O)[C@@H]1O[C@@H]1O[C@H](CO)[C@@H](O)[C@H](O)[C@H]1O`, the Potency result was “inactive”.

In the case of `O=C(O)CCC/C=C\C/C=C\C=C\[C@@H](O)C/C=C\CCCCCO`, the activity change, negative = reduced viability is 9.56% [at 0.757 µM].

Regarding `CCCCCC/C=C/C=O`, the Potency entry was “inactive”.

Turning to `CCCCCCC[C@@H](C/C=C/CCC(=O)N(C)C/C(=C/Cl)C/C(=C\C(=O)N1CC(OC)=CC1=O)OC)OC`, the Potency entry was “inactive”.

Regarding `O=c1c(-c2ccc(O)cc2)coc2cc(OC3OC(CO)C(O)C(O)C3O)ccc12` (stereo not given), the Potency entry is “inactive”.

`COC(/C=C(\C)CCC=C(C)C)OC`: the Potency result is “inactive”.

As to `Cn1cnc2c(ncn2[C@@H]2O[C@H](CO)[C@@H](O)[C@H]2O)c1=N`, the Potency entry was “inactive”.

On to `COc1c(C)c2c(c(O)c1CC=C(C)CCC(=O)OCCN1CCOCC1)C(=O)OC2`, for which the Potency was 6.85 µM (active).

`Nc1ncnc2c1ncn2[C@H]1O[C@H](CO)[C@@H](O)[C@@H]1O`: the Potency entry is “inactive”.

Regarding `C/C=C(/CC[C@@H](C)[C@H]1CC[C@H]2C3=CC[C@H]4[C@H](C)[C@@H](O)CC[C@]4(C)[C@H]3CC[C@]12C)C(C)C`, the Potency result was “inactive”.

As for `COc1cc2c(c3oc(-c4ccccc4)cc(=O)c13)C=CC(C)(C)O2`, the Potency result was “inactive”.

Take `C[C@@H]1C(=O)CC2C(C)(C)CCC[C@]2(C)[C@@]1(O)CCc1ccoc1` (stereo not given in full): the Potency entry is “inactive”.

Take `O=C(/C=C/c1ccccc1)NCCc1cnc[nH]1`: the Potency entry was “inactive”.

Take `CC(C)(O)Cn1c(NC(=O)c2ccc(-c3cn[nH]c3)s2)nc2cc(CN3CCOCC3)ccc21`: the Potency was 3.43 µM (active).
